# Compound activity: PubChem, National Center for Advancing Translational Sciences (NCATS)
# AmpC detergent: AmpC beta-lactamase inhibition with detergent present | P00811 | AmpC hydrolysis of nitrocefin, absorbance 480 nm, 0.01% Triton | Potency, µM (highest dose often 114 µM), for the others: at the highest dose activity change, negative = inhibition, hits mostly inhibitors | 370,000 compounds, 0.041% hits;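 further: potency means the concentration at half of the fitted maximal effect; 0% = no-compound wells and -100% = no-enzyme wells; nearly all actives have a fitted effect of over 25% in size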
# Target sequence (P00811 whole entry, looked up): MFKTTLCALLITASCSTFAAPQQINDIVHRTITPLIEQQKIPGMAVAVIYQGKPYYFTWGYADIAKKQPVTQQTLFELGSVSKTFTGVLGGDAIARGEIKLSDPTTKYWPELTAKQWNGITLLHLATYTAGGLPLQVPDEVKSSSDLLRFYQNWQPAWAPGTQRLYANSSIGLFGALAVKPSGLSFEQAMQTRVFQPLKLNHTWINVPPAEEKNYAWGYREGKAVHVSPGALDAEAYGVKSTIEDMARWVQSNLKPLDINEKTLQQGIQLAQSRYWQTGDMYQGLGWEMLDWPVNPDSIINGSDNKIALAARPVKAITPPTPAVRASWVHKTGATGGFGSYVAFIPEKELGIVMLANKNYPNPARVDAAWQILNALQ
#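 20 mM phosphate pH 7.0 + 0.01% (detergent screen) or 0.0001% Triton X-100; 5.3 nM AmpC reagent; cpd preinc 15 min RT; nitrocefin (800 uM stock) to start; A480 q20 s × 4 min; Activity was normalised to no-enzyme and no-compound control wells.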
# AmpC no deterg: AmpC beta-lactamase inhibition without detergent; P00811; AmpC nitrocefin hydrolysis, absorbance 480 nm, 0.0001% Triton; Potency, µM (highest dose often 57.1 µM), for the others: at the top dose activity change, negative = inhibition, most hits filed as inhibitors; 330,000 compounds, 0.52% hits;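 further: potency means the concentration at half of the fitted maximal effect; plate controls were no compound for no effect and no enzyme for full effect; nearly all actives have a fitted effect of over 20% in size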
#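 AmpC (5.3 nM in the dispensed reagent) in 20 mM phosphate pH 7.0 with 0.01% (detergent screen) or 0.0001% Triton X-100 was preincubated with compounds for 15 min at room temperature. Nitrocefin was then added from an 800 uM solution, and hydrolysis was followed at 480 nm.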
# Shiga toxin inh: blocks Shiga toxin action in Vero cells | Vero cells, Shiga toxin protein synthesis inhibition reporter | inhibition, % at 38.7 µM | 290,000 compounds, 9.2% hits; in the data active means inhibition mostly above about 28%, no sharp cut-off; inactive means mostly below about 43%; further: 0% is about no effect
# Cycloheximide cs: counter-screen hit for Shiga toxin inhibitors, cycloheximide; cell reporter, cycloheximide protein synthesis inhibition counterscreen; 300,000 compounds, 12% hits; max response, %; in the data active means max response mostly above about 13%, no sharp cut-off; inactive means mostly below about 14%; further: read at 38.3 µM for the half of the compounds with a filed dose; 0% is about no effect
# SARS PLpro yeast: inhibitors of SARS-CoV papain-like protease in yeast | S. cerevisiae expressing SARS-CoV PLpro, growth rescue | Potency, µM (highest dose often 32.9 µM), for inactives: top-dose activity, positive = growth rescue, most hits filed as activators | 330,000 compounds, 0.19% hits | AID 485353; calls by dose curve; further: potency means the concentration at half of the fitted maximal effect; 0% is about no effect; nearly all actives have a fitted effect of over 55% in size
# AMA1 RON2 block: AMA1-RON2 (P. falciparum) interaction inhibition; AlphaScreen AMA1-biotinylated RON2 peptide binding; Potency, µM (titrated, usually from 58.2 µM), inactives show at the top dose activity change, negative = inhibition, most hits filed as inhibitors; 360,000 compounds, 0.2% hits;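 further: potency means the concentration at half of the fitted maximal effect; 0% = vehicle wells and -100% = peptide control; nearly all actives have a fitted effect of over 45% in size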
#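 AMA1 (3D7) with his tag at 25 nM final met compounds first, then biotinylated RON2 peptide at 25 nM; detection used donor plus acceptor beads, 10 µg/mL apiece, read by AlphaScreen after 30 min at room temperature.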
# Starred values were filed as active, the others as inactive; ? = inconclusive; / = no result shown; [ ] = dose if it differs, or a comment. Only a selection was taken, and hits are over-represented in it overall. Unless noted, the call rests on the fitted dose curve; in most records, active means well fitted curve in the direction sought with a large enough effect; inconclusive means small, poorly fitted or top-dose-only effect, or another doubt; inactive means no such curve, though single readings can be large; an effect the other way counts as inactive or inconclusive.
SMILES,AmpC detergent,AmpC no deterg,Shiga toxin inh,Cycloheximide cs,SARS PLpro yeast,AMA1 RON2 block
COc1cc(NC(=O)CSc2nc3ccccc3cc2C)c(C(=O)O)cc1OC,-8%,-22%,-10,-1,15%,15%
COc1ccc(/C=N/NC(=O)c2cccnc2)cc1COc1ccc([N+](=O)[O-])c(C)c1,3%,66%,-10,-2,-3%,7%
CC1(C)Cc2c(cnn2-c2ccccc2)C(NC(=O)CCc2ccncc2)C1 (stereo not given),?,11%,-6,-1,1%,1%
COc1ccc(-c2sc(Nc3ccc(F)c(F)c3F)nc2CCC(=O)NN)cc1,2%,-16%,100*,42*,0%,67%
Cc1cc(Cl)ccc1OCC(=O)Nc1ccncc1,-5%,-12%,/,27*,-12%,1%
Cc1c(-c2nc3ccccc3[nH]2)cnn1C,6%,-14%,/,/,1%,6%
Cc1[nH]ncc1-c1nc2ccccc2[nH]1,0%,-23%,20,1,1%,25%
O=C(Nc1ccccc1)c1ccn[nH]1,?,-5%,94*,38*,-5%,-22%
CCOC(=O)c1ccc(NC(=O)C2=C(C)C(=O)OC23CCN(C(C)=O)CC3)cc1,0%,/,/,/,/,/
Cc1ccc2nc3sc(C(=O)Nc4ccc(N5CCOCC5)cc4)c(N)c3cc2c1,1%,0.35µM*,54,24*,-5%,/
CN(c1ccccc1)c1nc2ccsc2c(=O)s1,-6%,-18%,97*,56*,-12%,37%
CC(C)(C)NC(=O)C(=O)N/N=C/c1ccc(F)cc1,-8%,-7%,48*,26*,0%,-7%
CN(C)c1nc2ccc(OCCN3CCCCC3)cc2s1,-21%,-14%,57,42*,0%,?
Oc1ccc(CNCC2COc3ccccc3O2)cc1 (stereo not given),-8%,-10%,-1,14,5%,-7%
O=C(NC(=S)NCc1nc2ccccc2[nH]1)c1ccccc1F,7%,-35%,105*,45*,-2%,51%
Cc1nc(N2CCC(C)CC2)c2nnn(Cc3ccccc3)c2n1,-1%,44%,56*,12,-95%,12%
CCOc1ccc(C(=O)OCC(=O)Nc2cc(C)on2)cc1OCC,7%,-7%,19,15,6%,-5%
O=S(=O)(CCS(=O)(=O)c1ccccc1)c1ccccc1,/,/,/,/,/,-28%
COc1ccc(-c2nnc(SC(C)C(=O)NNC(=O)c3ccc(C)cc3)o2)cc1 (stereo not given),?,-25%,12,10,22%,5%[2.32 µM]
O=C(N/N=C/c1ccccn1)c1ccncc1,-1%,-13%,97*,52*,0%,69%
C/C(=N\NC(=O)c1csc(C)c1C)c1ccc(Cl)s1,5%,-3%,72*,33*,-8%,33%
Cc1ccc(NC(=O)Cc2ccccc2)c(C)c1,1%,-3%,17,17,1%,/
CSCCC(NS(=O)(=O)c1ccc2ccccc2c1)C(=O)OCC(=O)c1ccc(C(C)C)cc1 (stereo not given),-7%,7.9µM*,16,-1,-7%,-13%
CCN1CCN(C(=O)c2cc3cc4cc(OC)ccc4nc3s2)CC1,10%,87%,25*,12*,3%,-4%
CCN(CC)C(=O)C1CC(c2ccc(OC)cc2)=NO1 (stereo not given),4%,-21%,82*,40*,-1%,-5%
SMILES,AmpC detergent,AmpC no deterg,Shiga toxin inh,Cycloheximide cs,SARS PLpro yeast,AMA1 RON2 block
COc1ccccc1C(=O)NCCC(=O)NCCOc1ccc(C)cc1,/,/,/,/,/,23%
COc1ccc2c(c1)-c1c(sn(-c3ccc(OC)c(OC)c3)c1=S)C(C)(C)N2,?,2%,-15,-2,-3%,?
CC(=O)Nc1c(-c2ccc(F)cc2)nc2ccccn12,?,2%,32,-1,-9%,-1%
CC(=O)c1ccc(NC(=O)c2ccn[nH]2)cc1,-6%,-14%,65*,35*,-11%,0%
C=CCNC(=O)C1CC(c2cccc(OC)c2)=NO1 (stereo not given),-9%,-7%,26,-2,0%,0%
CCOc1cc(C(=O)N/N=C/c2ccoc2)cc(OCC)c1OCC,3%,-39%,-10,-3,-1%,-12%
CN(CCn1ccnc1)Cc1cn(-c2ccccc2)nc1-c1ccc2c(c1)OCO2,5%,127%,13,-2,-2%,-5%
